Source: PubChem (National Center for Advancing Translational Sciences (NCATS))
HttQ103 aggreg: qHTS Multiplex Assay to Identify Dual Action Probes in a Cell Model of Huntington: Aggregate Formation (GFP); Potency, µM (titrated, usually from 46.1 µM), usual class: inhibitors; PC12 HttQ103-GFP aggregates, Acumen cytometry, 40 h; hit rate 1.1% among 220,000; active = well fitted curve in the direction sought with a large enough effect; inconclusive = small, poorly fitted or top-dose-only effect, or another doubt; inactive = no such curve, though single readings can be large; an effect the other way counts as inactive or inconclusive; also: nearly all actives have a fitted effect of over 60% in size
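Inducible Q103 Huntingtin exon 1–GFP PC12 line, 1500 cells/well in phenol red free DMEM with 5% equine and 5% calf serum. Tebufenozide 100 nM induced expression; compounds titrated; aggregates quantified by cytometry.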
PNC inhibitor: High Content Assay for Compounds that inhibit the Assembly of the Perinucleolar Compartment; PC3M PTB-GFP, PNC prevalence imaging, 16 h; active compounds read low; activity change (PNC), negative = inhibition, % at 10 µM; hit rate 3.1% among 140,000; AID 2417, 2010;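 active = readout at or below -70, meaning at least 70% loss of cells showing the perinucleolar compartment, a nuclear body marking cancer cells; inconclusive = readout between -30 and a set limit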
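Read-out is percentage of cells bearing a perinucleolar compartment, from automated 20x imaging of fixed, Hoechst-stained PC3M PTB-GFP cells. Cells were seeded 4 h, then exposed 16 h to compound (23 nl of library stock) in duplicate plates.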
GoLoco inh red: qHTS Assay for Inhibitors of RGS12 GoLoco Motif Activity (Red Fluorophore). hit rate 0.44% among 230,000. Gai1:RGS12 GoLoco peptide FP, rhodamine, 10 min. Potency, µM (highest dose often 61.6 µM), actives largely listed as inhibitors. Guanine nucleotide-binding protein G(i) subunit alpha-1 (Homo sapiens), P63096; active = well fitted inhibition curve with a large enough effect, not every such curve was filed as active; inactive = no such curve, though single readings can be large or run the other way; also: nearly all actives have a fitted effect of over 30% in size
HTT ATP protect: qHTS Multiplex Assay to Identify Dual Action Probes in a Cell Model of Huntington: Cytoprotection (ATP); hit rate 0.14% among 230,000; PC12 HTT-Q103 induced, cytoprotection, ATP luminescence, 40 h; AID 1471, 2008; Potency, µM (doses to about 56.4 µM), actives largely listed as activators; active = well fitted curve in the direction sought with a large enough effect; inconclusive = small, poorly fitted or top-dose-only effect, or another doubt; inactive = no such curve, though single readings can be large; an effect the other way counts as inactive or inconclusive; also: nearly all actives have a fitted effect of over 45% in size
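Compounds were screened for protection of PC12 cells against cell death after tebufenozide induction (100 nM final) of mutant Huntingtin exon 1 (Q103) fused to GFP.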
HPGD inh: qHTS Assay for Inhibitors of HPGD (15-Hydroxyprostaglandin Dehydrogenase). 15-hydroxyprostaglandin dehydrogenase [NAD(+)] (Homo sapiens), P15428. purified HPGD, NADH fluorescence kinetic, PGE2 substrate. Potency, µM, most hits filed as inhibitors. hit rate 4.3% among 150,000
Target sequence (P15428 whole entry, looked up): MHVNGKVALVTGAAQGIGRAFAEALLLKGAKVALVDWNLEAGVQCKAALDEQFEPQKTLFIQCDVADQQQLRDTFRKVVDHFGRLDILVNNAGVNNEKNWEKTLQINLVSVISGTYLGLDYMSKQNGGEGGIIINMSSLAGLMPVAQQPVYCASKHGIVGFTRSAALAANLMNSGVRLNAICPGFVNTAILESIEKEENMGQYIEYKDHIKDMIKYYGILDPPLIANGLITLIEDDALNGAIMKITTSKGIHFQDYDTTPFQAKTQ
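NADH formation kinetics: reaction with 30 uM PGE2 and 1 mM NAD+ (final), 20 nM enzyme, Tris-HCl pH 8 with Tween 20, after 15 min compound preincubation at room temperature. Fluorescence change, last versus first of five reads.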
ALDH1A1 inh: qHTS Assay for Inhibitors of Aldehyde Dehydrogenase 1 (ALDH1A1); Aldehyde dehydrogenase 1A1 (Homo sapiens), P00352; Purified ALDH1A1, NADH fluorescence, propionaldehyde substrate; Potency, µM (highest dose often 75.3 µM), usual class: inhibitors; hit rate 7.3% among 220,000; AID 1030, 2008
A number is an active result; [ ] = remark or other dose. In the library only some 11% were active in any assay of this set; here they are far more common. Unless noted, calls follow the shape of the dose curve; as a rule, active = well fitted inhibition curve with a large enough effect (not every such curve was filed as active); inconclusive = small, poorly fitted or top-dose-only effect, or another doubt; inactive = no such curve, though single readings can be large or run the other way.

COc1ccc(C2c3ccc(O)cc3Oc3ncn4nc(-c5cccnc5)nc4c32)cc1OC (stereo not drawn) was read as HttQ103 aggreg inactive[9.22 µM], GoLoco inh red inactive, HTT ATP protect inactive[10 µM] and ALDH1A1 inh inactive.
CCOc1ccccc1C(=O)Nc1ccsc1C(=O)OC was read as HttQ103 aggreg inconclusive, PNC inhibitor -110, GoLoco inh red inactive, HTT ATP protect inactive[10 µM], HPGD inh inactive and ALDH1A1 inh inactive.
`CC(C)CCN1CCNC(=O)C1CC(=O)Nc1ccc(F)cc1` (stereo not drawn) gave HttQ103 aggreg inactive, PNC inhibitor inactive, GoLoco inh red inactive, HTT ATP protect inactive[0.074 µM], HPGD inh inactive and ALDH1A1 inh 18µM.
For CCn1c(SCC(=O)N2CCN(c3ccccc3)CC2)nnc1-c1ccncc1 the results were HttQ103 aggreg inactive, PNC inhibitor -100, GoLoco inh red inactive, HTT ATP protect inactive[10 µM], HPGD inh 20µM and ALDH1A1 inh 25µM.
COc1ccc(NC(=O)C(NC(=O)CC2NC(=O)NC2=O)c2ccccc2)cc1 (stereo not drawn) was read as HttQ103 aggreg inactive, PNC inhibitor -115.1, GoLoco inh red inactive, HTT ATP protect inactive[10 µM], HPGD inh inactive and ALDH1A1 inh inactive.
Screening CCN(C(=O)c1ccc2c(Cl)c3c(nc2c1)CCC3)c1ccc(C)c(C)c1 returned HttQ103 aggreg inactive, PNC inhibitor inactive, GoLoco inh red inactive, HPGD inh inconclusive and ALDH1A1 inh 14.1µM.
For CCN1C(=O)/C(=C/N(C(C)=O)c2ccccc2)N(c2ccccc2)C1=S the results were HttQ103 aggreg inconclusive, PNC inhibitor inactive, GoLoco inh red inactive, HTT ATP protect inactive, HPGD inh inactive and ALDH1A1 inh inconclusive.
Cc1cc(N(CCO)CCO)nc(-n2nc(C)cc2C)n1 was read as HttQ103 aggreg inactive, PNC inhibitor inactive, GoLoco inh red inactive, HTT ATP protect inactive, HPGD inh inactive and ALDH1A1 inh 11µM.
Screening Cc1cc(C)n(-c2nc3c(c(=O)n(C)c(=O)n3C)n2Cc2cccc(Br)c2)n1 returned HTT ATP protect inactive[0.074 µM].
COc1ccc(NC(=O)CC#N)cc1OC was read as HttQ103 aggreg inactive, PNC inhibitor inactive, GoLoco inh red inactive, HTT ATP protect inactive, HPGD inh inactive and ALDH1A1 inh inactive.
Screening N#C/C(=C(\O)C(=O)O)c1ccc(-c2cccc3ccccc23)cc1 returned GoLoco inh red inactive[14.2 µM], HTT ATP protect inactive[10 µM], HPGD inh inactive and ALDH1A1 inh inactive[13.5 µM].
For CCCn1nnc(NC(=S)NC(=O)/C=C/c2ccc(Cl)cc2)n1 the results were HttQ103 aggreg inactive[9.22 µM], GoLoco inh red inactive and HTT ATP protect inactive[10 µM].
For Cc1onc(-c2c(F)cccc2Cl)c1C(=O)N[C@H]1C(=O)N2[C@H]1SC(C)(C)[C@H]2C(=O)O the results were GoLoco inh red inactive, HTT ATP protect inactive, HPGD inh inactive and ALDH1A1 inh inactive.
Screening O=[N+]([O-])c1ccc(/C=N/NC(=S)Nc2ccccc2)o1 returned HttQ103 aggreg inactive, PNC inhibitor inactive, GoLoco inh red inactive, HTT ATP protect inactive[1.9 µM], HPGD inh 25µM and ALDH1A1 inh inactive.
`N#CCCN(Cc1ccccc1)C(=S)NC(=O)c1ccccc1` gave HttQ103 aggreg inactive, PNC inhibitor inactive, GoLoco inh red inactive, HTT ATP protect inactive[10 µM], HPGD inh inactive and ALDH1A1 inh 14µM.
Screening N#CC(=C1CCCC1)c1nc(-c2ccccc2)cs1 returned HttQ103 aggreg inactive, PNC inhibitor inactive, GoLoco inh red inactive, HTT ATP protect inactive, HPGD inh inactive and ALDH1A1 inh inactive.
`COc1cc(C(=O)Nc2ccc(S(=O)(=O)N3CCc4ccccc43)cc2)cc(OC)c1OC` gave HttQ103 aggreg inactive, PNC inhibitor inactive, GoLoco inh red inactive, HTT ATP protect inactive, HPGD inh inactive and ALDH1A1 inh inconclusive.
For Nc1nc[nH]c(=O)c1N=Cc1ccccc1 the results were HttQ103 aggreg inactive[9.22 µM], GoLoco inh red inactive, HTT ATP protect inactive[10 µM] and ALDH1A1 inh inactive.
